Results taken from PubChem BioAssay (EPA / NIEHS).
The source made the active and inactive calls. The calls were made as follows: active = hit-call score of the fitted dose curve at least 0.9, where 1 is the maximum; inactive = score below 0.9.

Test: ATG_GATA_CIS: Attagene CIS-FACTORIAL HepG2 Assay for human GATA Binding Protein (AID 2282944)
Settings: HepG2 GATA cis-element reporter, Attagene multiplex mRNA; actives raise or lower the signal
Procedure: ATG_CIS is a cell-based, multiplexed-readout assay that uses HepG2, a human liver cell line, with measurements taken at 24 hours after chemical dosing in a 24-well plate.ATG_GATA_CIS is one of 52 assay component(s) measured or calculated from the ATG_CIS assay. It is designed to make measurements of mRNA induction, a form of inducible reporter, as detected with fluorescence intensity signals by Reverse transcription polymerase chain reaction (RT-PCR) and Capillary electrophoresis technology.Data from the assay component ATG_GATA_CIS was analyzed into 1 assay endpoint. This assay endpoint, ATG_GATA_CIS, was analyzed with bidirectional fitting relative to DMSO as the negative control and baseline of activity. Using a type of inducible reporter, measures of mRNA for gain or loss-of-signal activity can be used to understand the reporter gene at the transcription factor-level as they relate to the gene GATA1. Furthermore, this assay endpoint can be referred to as a primary readout, because this assay has produced multiple assay endpoints where this one serves a reporter gene function. To generalize the intended target to other relatable targets, this assay endpoint is annotated to the dna binding intended target family, where the subfamily is GATA proteins.
Human liver HepG2 cells are transiently transfected with multiple reporter transcription units (MRTUs) in 6-well plates using FuGene 6 reagent (Roche; 3 ml FuGene/1 mg DNA). The MRTU constructs are regulated by a cis-regulating element (promoter). […] A major difference between the CIS and TRANS system is that in CIS activities of endogenous TFs are measured, whereas the TRANS assay evaluates changes in activities of exogenous, chimeric NR-Gal4 proteins. […] At the end of 24 hour incubation, total RNA was isolated using TriZol reagent (Invitrogen). The isolated RNA is then reverse-transcribed using oligo(dT) primer and Mo-MLV reverse transcriptase (Invitrogen) with DNAse I (Ambion) treatment for 30 min. The one-tenth of the produced cDNA was amplified by PCR using Taq DNA polymerase (Invitrogen) and two reporter sequence-specific primers. The PCR products were fluorescently labeled by primer extension with 6-arboxyfluorescein (6-FAM) 5'-labeled reporter sequence-specific primer (2 min at 95 C, 20 s at 68 C and 10 min at 72 C) and these products were digested with 5U of HpaI (New England Biolabs) for 2h at 37 C. The fragments were purified using Qiaquick PCR columns (Qiagen), analyzed on an ABI 3130xL genetic analyzer (Applied Biosystems) with peak positions identified by using a set of X-rhodamine (ROX)-labeled MapMarker1000 molecular weight standards (BioVentures). The raw capillary electrophoresis data was processed using Attagraph software (Attagene).

outcome, inactive:
C=C1[C@H]2CC[C@@H]3[C@H]2C(C)(C)CCC[C@]13C
O=C1OC(=O)c2cc(Oc3ccc4c(c3)C(=O)OC4=O)ccc21
CC(CC=O)CCCC(C)(C)O (stereo not given)
O=S(=O)(O)c1cc(S(=O)(=O)O)c2ccc3c(S(=O)(=O)O)cc(S(=O)(=O)O)c4ccc1c2c43
CCCCCCCCC(=O)OCC
C=CC(C)(C)C
CCCCCC(C)O (stereo not given)
O=C1CCCCCN1SSN1CCCCCC1=O
CCC(CC)C(=O)O
CCC(C)(C)C1CCCCC1OC(C)=O (stereo not given)
C=CCOCC(O)CCl (stereo not given)
COC(=O)c1cc(Cl)ccc1[N+](=O)[O-]
N=c1ccn2c(n1)O[C@H]1[C@H](O)[C@@H](CO)O[C@H]12
Cc1cc(C)c(C(=O)O)c(C)c1
C/C=C\C/C=C/CCCCCCCCOC(C)=O
c1c[nH]cn1
O=C(O)c1cc(Cl)cc([N+](=O)[O-])c1Cl
OC1OCCOC1O (stereo not given)
CCC(=O)Oc1ccc(/C(CC)=C(\CC)c2ccc(OC(=O)CC)cc2)cc1
CCOCC(=O)O
COc1cc(C)ccc1C(C)C
CC(C)=CCC/C(C)=C\C#N
COCC(C)N (stereo not given)
CCCCCCCCc1ccc(Nc2ccc(CCCCCCCC)cc2)cc1
O=C1c2ccccc2C(=O)C1c1nc2ccccc2c(Br)c1O
O=CC1CC1
CC(=O)NS(=O)(=O)c1ccc(N)cc1
CC(=O)c1ccc2c(c1)CCCC2
CC(=O)c1ccc[nH]1
C=C(C)c1cccc(C(C)(C)N=C=O)c1
COC(F)(F)C(F)(C(F)(F)F)C(F)(F)F
CCCNC(=O)NS(=O)(=O)c1ccc(Cl)cc1
Cc1cc(O)c(Cl)c(C)c1Cl
OCCNCc1ccccc1
CC=CCO
C#CC1(O)CC[C@H]2[C@@H]3CCC4=CCCC[C@@H]4[C@H]3CC[C@@]21C (stereo not given in full)
CC(=O)OC(C)C
Cc1c(C)c([N+](=O)[O-])c(C(C)(C)C)c([N+](=O)[O-])c1C
C[Si](C)O[Si](C)(C)O[Si](C)(C)O[Si](C)C
CCCCCCCC[N+](C)(CCCCCCCC)CCCCCCCC
